ChEMBL document CHEMBL3988442, “University of Dundee, Small-Polar-MMV Screening Library” (2021)
In all, about 48,000 compounds went through this assay and about 13,000 (27%) showed an effect of 50% or more. The list shows a part of the results.

test system: Wolbachia pipientis; assay: Anti-Wolbachia Cell-Based Screen; type: functional; parameters: scale not given: in the data most compounds retested in dose-response had high values; conditions: 5 µM

SMILES	Percent Effect
Cn1cc(C(O)CNC(=O)c2ccc(F)cc2Cl)cn1 (stereo unspecified)	121.3%
COc1ccc(CCN2CC(c3nc(CSC)no3)CCC2=O)cc1 (stereo unspecified)	-1.637%
Cc1cc(NC(=O)CNC(C)(C)c2ccc3c(c2)OCCO3)no1	-9.405%
CNC(=O)c1sccc1S(=O)(=O)NC	-5.377%
CCc1c(C)nc2n(c1=O)CC(C(=O)Nc1ncccc1C)CS2 (stereo unspecified)	124.5%
CN(CC(C)(C)O)C(=O)Nc1ccc(F)c(-n2cccc2)c1	2.422%
CCN1CC(C(=O)NC(C)(C)CC)CC1=O (stereo unspecified)	-10.63%
O=C(O)C(F)(F)F.O=C(c1ccnnc1)N1C[C@@H]2C[C@@H](c3nc(C4CC4)cs3)O[C@@H]2C1	114.8%
CCC(CO)N(Cc1ccc(C(=O)O)cc1)Cc1ccsc1 (stereo unspecified)	4.353%
COc1ccc2c(c1)Cc1c-2nc(N)c(C#N)c1C1CCOC1 (stereo unspecified)	55.98%
CCN(Cc1nonc1C)C(=O)c1cnccn1	-6.24%
CCCn1nc(-c2nc(Cc3ccc(OC)cc3)no2)ccc1=O	-20.77%
CC(C)c1noc(Cn2ncn3cccc3c2=O)n1	-11.32%
CC(C)COCC(C)NC(=O)NCc1cccc(-n2cncn2)c1 (stereo unspecified)	11.71%
Cc1nnc(-c2ccc(C(=O)Nc3ccnc(N(C)C)n3)cc2)o1	-7.444%
COc1ccc2c(c1)nc1n2[C@@H](CNC(=O)c2ccccn2)COC1	1.575%
COc1ccccc1CC1CCCN(C(=O)c2cc[nH]n2)C1 (stereo unspecified)	10.34%
COc1ccc(CNC2CCC(O)CC2)cc1OCCCC#N (stereo unspecified)	107.9%
Cn1cc(CNCCn2cccn2)c(-c2cccnc2)n1	3.416%
COCc1ncc(-c2nccn2CCS(C)(=O)=O)cn1	120.2%
Cc1cc(C)n(CC2CCCN2C(=O)c2cnc3n[nH]c(C)c3c2)n1 (stereo unspecified)	152.9%
CCCn1nc(C(=O)NCCc2nnc3n2CCC3)ccc1=O	5.324%
O=C(NCC(F)(F)C(F)F)c1cccnc1	-7.591%
COc1ccc(Oc2ncccc2NC(=O)N2CCOC(C)C2)cc1 (stereo unspecified)	2.088%
CCC(CO)N(Cc1ccccn1)C(=O)c1cccc(C#N)c1 (stereo unspecified)	-13.95%
Cc1ccc(CNC(=O)N2CCN(C(C)c3cccnc3)CC2)cn1 (stereo unspecified)	-10.7%

SMILES	Percent Effect
CCN(C)S(=O)(=O)N1C[C@@H]2CC[C@H](C1)N(Cc1cscn1)C2=O	-57.82%
CCN(C)C[C@@H]1CN(S(=O)(=O)c2cccc(Cl)c2)C[C@@H]1CO	13.86%
N#Cc1ccnc(N2CCN(CC(O)c3c(F)cccc3F)CC2)c1 (stereo unspecified)	-15.75%
CC(C)Nc1nc(N2CCCC2)nc2c1CCN(S(C)(=O)=O)CC2.O=C(O)C(F)(F)F.O=C(O)C(F)(F)F	110.6%
COCCN(CCOC)Cc1c(C)nc2ccccc2c1O	87.45%
NC(=O)c1cnc(NC2CC2)nc1CCNC(=O)CC1CCCC1	144.1%
COC1CCN(C(=O)c2ccc3ncsc3c2)CC1	13.06%
CCN(Cc1ccncc1)C(=O)CCn1c(C)cc2ccccc21	-6.043%
CC(C)CNc1cc(-c2c[nH]nc2C2CCN(C(=O)C3CC3)C2)ccn1 (stereo unspecified)	239.9%
N#CCCN(CCC#N)C(=O)c1ccc(OCC2CC2)cc1	8.167%
CN(Cc1cccc(CCN)c1)Cc1cccc2ncccc12	97.29%
c1cc(CN2CCCC3(CCN(CC4CCCO4)CC3)C2)n[nH]1 (stereo unspecified)	86.72%
O=C1CN(Cc2cn(CC3CCN(C4CCSCC4)CC3)nn2)CCN1	-10.54%
Cc1cc(C(=O)N2CCCC(n3cncn3)C2)c(C)n1C1CC1 (stereo unspecified)	0.2394%
Cc1cc(N2CCN(Cc3nccn3C)CC2)cc(C)n1	-5.748%
Cl.Cl.FC(F)(F)c1cccc(-c2c[nH]c(C3CCCN3)n2)c1 (stereo unspecified)	-28.55%
O=C(CCN1CCc2cncnc2C1)N1CCc2sccc2C1	-13.17%
CN(C)CCN1CCCC12CCCN(Cc1ccoc1)C2.O=C(O)C(F)(F)F.O=C(O)C(F)(F)F.O=C(O)C(F)(F)F (stereo unspecified)	19.5%
Cc1cccc(CO[C@H]2CN(c3nnc(C)s3)[C@@H]3CCCO[C@H]23)n1.O=C(O)C(F)(F)F.O=C(O)C(F)(F)F	-4.881%
CCNC(=O)NC1CCC(Oc2ccccc2C#N)CC1 (stereo unspecified)	4.038%
Cc1ccnc(NC(=O)c2[nH]nc(C(C)C)c2Br)c1	97.23%
Cn1cncc1-c1nnc([C@H]2CCN(Cc3ccc(F)c(F)c3)C2)o1	-0.5491%
CCC(C)NC(=O)CS(=O)(=O)Cc1nc(-c2cccs2)no1 (stereo unspecified)	8.727%
Cc1ccc(N2CC[C@@H]3[C@@H]2CCN3C(=O)c2cscn2)nn1.O=C(O)C(F)(F)F	-4.198%
CCC1(C(=O)O)CCCN(C(=O)c2ccc(N3CCN(C)CC3)cc2)C1 (stereo unspecified)	4.53%
Cc1ccc(C)c(CSc2nnc(C(N)Cc3ccccc3)o2)c1.Cl (stereo unspecified)	112.4%

SMILES	Percent Effect
CC(C)(C)CC(=O)Nc1ccc(S(C)(=O)=O)nc1	8.515%
Cn1cc(CCCNS(=O)(=O)N2CCCC2c2ccco2)cn1 (stereo unspecified)	-2.203%
Cc1cc(CN2CCCC2c2c(C)nn(C)c2Cl)no1 (stereo unspecified)	7.779%
O=S(=O)(Nc1cnc(N2CCCC2)nc1)c1ccc(C(F)(F)F)cc1	2.34%
NC(=O)C1CN(c2ncnc3c2Cc2ccccc2OC3)CCO1 (stereo unspecified)	-2.361%
CCN(CC)C(=O)c1ccn(COc2ccccc2)n1	-3.664%
COc1ccc2c(c1)CC(NC(=O)NCc1cccs1)CO2 (stereo unspecified)	-5.09%
CC(=O)N1CCC2(CC1)COC(COCc1ccccn1)C2.O=C(O)C(F)(F)F (stereo unspecified)	-3.959%
CNS(=O)(=O)Cc1ccc(CNC(=O)Nc2cccnc2)cc1	-4.432%
Cc1cccnc1CN(C)CC1(O)CCCN(CC2CCCCC2)C1=O (stereo unspecified)	93.19%
N#Cc1cnc2ccccc2c1N1CCC(C(=O)O)CC1	149.3%
CC(C)(C)c1ccc(C2(C(=O)NCCS(C)(=O)=O)CC2)cc1	2.157%
Cc1cnc(N2CCCn3c(nnc3Cn3cccn3)C2)nc1	-6.744%
O=C1CCC(C(=O)N(Cc2ccsc2)CC2CCCO2)=NN1 (stereo unspecified)	39.45%
COC(=O)CCNC(=O)c1c[nH]cc1-c1cccc(OC)c1	3.352%
CN1CCC(NC(=O)c2cc(Br)cc(Cl)c2O)C1=O (stereo unspecified)	91.47%
Cc1cc(NC(=O)CNC2CCCN(c3cccnn3)C2)on1 (stereo unspecified)	92.8%
CCn1cc(C(=O)N2CCOC(c3nc(-c4cccs4)no3)C2)cn1 (stereo unspecified)	116.8%
CC(C)c1nc(CCN(C)c2nccc(N3CCCC(O)C3)n2)no1 (stereo unspecified)	96.48%
O=c1c2c(ncn1CCCO)nc1n2CCC1	-24.45%
Cc1nc(C)n(CC2CN(CCOc3ccccc3F)CCO2)n1 (stereo unspecified)	5.326%
O=C1CCc2ccccc2N1CCCn1cnnn1	-8.538%
Cn1cc(CN2CCc3ccc(=O)n(CC4CC4)c3CC2)cn1	115.2%
Cc1nn(C)c2cn(C(C)C(=O)NCc3cccnc3)nc12 (stereo unspecified)	6.41%
CN(C(=O)c1ccc(Cl)cc1)C1CCN(c2ccccn2)CC1	98.58%
Cc1nc(C2CCCN(C(=O)c3ccco3)C2)no1 (stereo unspecified)	13.92%

SMILES	Percent Effect
Cn1cc(Cl)c(CN2CCCC(Cn3cc(CO)nn3)C2)n1 (stereo unspecified)	-2.88%
COCCn1ccnc1C1CCCN(C(=O)c2ccccc2C#N)C1 (stereo unspecified)	-8.592%
Cc1cccc(-c2noc(CN3CCCC(Cn4cncn4)C3)n2)c1 (stereo unspecified)	6.393%
Cc1nc(CN2C(=O)CCC23CCN(Cc2ccccn2)CC3)cs1.O=C(O)C(F)(F)F.O=C(O)C(F)(F)F	113.7%
Cn1cc(CN2CCC(CCC(=O)Nc3ccccc3Cl)CC2)cn1	1.121%
Cc1c(-c2cc(-c3cnn(C)c3C)n(CC(=O)NC3CC3)n2)cnn1C	78.99%
COCCN1CCn2cc(CNC(=O)C3CCC3)nc2C1	-2.168%
CC1=C(CCN2C[C@H](O)[C@@H](N3CCOCC3)C2)C(C)(C)CCC1	0.7691%
CCC(CC)C(CNC(=O)Nc1ccc(OC)cc1)N1CCOCC1 (stereo unspecified)	4.336%
Cc1nonc1NC(=O)c1ccc(F)c(COCC2CC2)c1	-55.79%
Cc1ccc(SCCCNC(=O)c2cn([C@H]3CC[C@@H](N)CC3)nn2)cc1	-20.01%
CCCC(=O)N1CCCCC1c1nc(N(C)C)ncc1-c1cc(C)no1 (stereo unspecified)	132.6%
CC1N(C)C(=O)COC12CCN(Cc1ccsc1)CC2.O=C(O)C(F)(F)F (stereo unspecified)	-20.67%
O=C(O)c1ccc2c(CN3CCOCC3)c[nH]c2c1	6.765%
O=C(O)C(F)(F)F.c1cc(CNCC2Cn3nncc3CO2)co1 (stereo unspecified)	-8.195%
CCn1nccc1C(=O)N1CCCCC1CCc1ccc(O)cc1 (stereo unspecified)	1.71%
Cn1cnc2c1CCN(Cc1cccc(C(N)=O)c1)C2	-6.228%
Cc1cnn(CC(=O)NC2CCCc3cc(OC(F)F)ccc32)c1 (stereo unspecified)	-5.352%
O=C(NCc1ccccn1)Nc1cc(C(F)(F)F)c[nH]c1=O	4.379%
Cc1ccc(C(=O)NCCC(C)C)cc1NS(C)(=O)=O	-0.7863%
CC(C)CN1CC[C@H](c2nnc(COc3ccc(F)cc3)o2)C1	3.256%
Cc1cc(C)n(C2CN(CCC(N)=O)C2)n1	109.9%
COc1cccc(OCC2CCCN(C(=O)c3ccc(N)nc3)C2)c1 (stereo unspecified)	-26.62%
